Results reported in PubChem BioAssay (EPA / NIEHS).
Calls of active or inactive are those of the source. How the source made its calls: active means hit-call score of the fitted dose curve at least 0.9, where 1 is the maximum; inactive means score below 0.9.

What was measured:
Conditions in all cases: mRNA level, 48 h; actives raise or lower the signal
[1] = read-out: Tumor necrosis factor receptor superfamily member 6 (Homo sapiens) (UniProt P25445); experiment: LTEA_HepaRG_FAS: Life Technologies and Expression Analysis (LTEA) Assay for Fas cell surface death receptor (FAS) using HepaRG (AID 2283447)
Procedure, shortened: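 FAS transcript level was measured by TaqMan qRT-PCR against three housekeeping genes after 48 h chemical exposure. Cells were HepaRG, 0.5% DMSO vehicle, with a top concentration of 100 uM and half-log dilutions over eight points, in duplicate.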

[2] = read-out: Fatty acid synthase (Homo sapiens) (UniProt P49327); experiment: LTEA_HepaRG_FASN: Life Technologies and Expression Analysis (LTEA) Assay for Fatty Acid Synthase (FASN) using HepaRG (AID 2283448)
Procedure, shortened: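 Cells were plated, cultured 48 h, switched to serum-free induction medium, then dosed in duplicate (max 100 uM, half-log dilutions, 0.5% DMSO) for 48 h. RNA was then isolated and FASN quantified by qRT-PCR.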

[3] = read-out: Cyclin D2 (CCND2), CCND2 (gene 894); experiment: LTEA_HepaRG_CCND2: Life Technologies and Expression Analysis (LTEA) Assay for Cyclin D2 (CCND2) using HepaRG (AID 2283449)
Procedure, shortened: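 CCND2 transcript levels, quantified by qRT-PCR and normalised to three housekeeping genes, were fitted bidirectionally against 0.5% DMSO. HepaRG cultures were dosed 48 h in duplicate with an 8-point half-log series up to 100 uM.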

[4] = read-out: Cyclin Dependent Kinase Inhibitor 1A (CDKN1A), CDKN1A (gene 1026); experiment: LTEA_HepaRG_CDKN1A: Life Technologies and Expression Analysis (LTEA) Assay for Cyclin Dependent Kinase Inhibitor 1A (CDKN1A) using HepaRG (AID 2283450)
Procedure, shortened: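 Differentiated human HepaRG cells, pre-cultured 48 h, were exposed in duplicate for 48 h in serum-free induction medium to eight half-log concentrations up to 100 uM (0.5% DMSO). CDKN1A mRNA was measured by qRT-PCR, normalized to ACTB/GAPDH/POLR2A, bidirectionally fitted versus DMSO.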

[5] = read-out: catalase (CAT), CAT (gene 847); experiment: LTEA_HepaRG_CAT: Life Technologies and Expression Analysis (LTEA) Assay for catalase (CAT) using HepaRG (AID 2283452);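 on AC50: TaqMan qRT-PCR signal normalized to ACTB GAPDH and POLR2A housekeeping genes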
Procedure, shortened: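 Expression of CAT was quantified by TaqMan qRT-PCR with ACTB/GAPDH/POLR2A normalization after 48 h chemical exposure of HepaRG. Eight-point half-log series, top 100 uM, in 0.5% DMSO; gain or loss fitted against vehicle.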

[6] = read-out: flavin-containing dimethylaniline monooxygenases 3 (FMO3), FMO3 (gene 2328); experiment: LTEA_HepaRG_FMO3: Life Technologies and Expression Analysis (LTEA) Assay for flavin-containing dimethylaniline monooxygenases 3 (FMO3) using HepaRG (AID 2283453)
Procedure, shortened: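 FMO3 transcript quantified by TaqMan qRT-PCR against three housekeeping genes after 48 h chemical exposure of HepaRG cells. Eight-point half-log series, top 100 uM, 0.5% DMSO vehicle; phenobarbital 1mM induction control; up- or down-regulation fitted.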

[7] = read-out: Cytochrome P450 (CYP1A1), CYP1A1 (gene 1543); experiment: LTEA_HepaRG_CYP1A1: Life Technologies and Expression Analysis (LTEA) Assay for Cytochrome P450 (CYP1A1) using HepaRG (AID 2283454)
Procedure, shortened: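 Differentiated HepaRG cells in serum-free induction medium were exposed in duplicate for 48 h to eight half-log concentrations up to 100 uM in 0.5% DMSO. CYP1A1 mRNA was quantified by TaqMan qRT-PCR, normalized to ACTB, GAPDH and POLR2A.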

[8] = read-out: CFLAR gene, CFLAR (gene 8837); experiment: LTEA_HepaRG_CFLAR: Life Technologies and Expression Analysis (LTEA) Assay for CFLAR gene using HepaRG (AID 2283455)
Procedure, shortened: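 Transcript level by qRT-PCR (normalized to ACTB, GAPDH and POLR2A) after 48 h chemical exposure of HepaRG cells, top concentration 100 uM with half-log steps, 0.5% DMSO vehicle, duplicates; fitted bidirectionally against DMSO baseline.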

[9] = read-out: Forkhead box O1 (FOXO1), FOXO1 (gene 2308); experiment: LTEA_HepaRG_FOXO1: Life Technologies and Expression Analysis (LTEA) Assay for Forkhead box O1 (FOXO1) using HepaRG (AID 2283456)
Procedure, shortened: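 FOXO1 transcript quantified by qRT-PCR after 48 h chemical exposure (top 100 uM, half-log steps, 0.5% DMSO) of HepaRG cells, housekeeping-normalized (ACTB/GAPDH/POLR2A). Changes fitted in both directions relative to vehicle.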

[10] = read-out: Forkhead box O3 (FOXO3), FOXO3 (gene 2309); experiment: LTEA_HepaRG_FOXO3: Life Technologies and Expression Analysis (LTEA) Assay for Forkhead box O3 (FOXO3) using HepaRG (AID 2283459)
Procedure, shortened: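 FOXO3 transcript measured by qRT-PCR (normalized to ACTB, GAPDH, POLR2A) after 48 h exposure of HepaRG cells in serum-free induction medium. Duplicates, eight half-log concentrations up to 100 uM, 0.5% DMSO; gain or loss fitted against DMSO.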

[11] = read-out: ABC Transporter (ABCB1), ABCB1 (gene 5243); experiment: LTEA_HepaRG_ABCB1: Life Technologies and Expression Analysis (LTEA) Assay for ABC Transporter (ABCB1) using HepaRG (AID 2283460)
Procedure, shortened: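 ABCB1 transcript level measured by TaqMan qRT-PCR against three housekeeping genes after 48 h chemical exposure of differentiated HepaRG cells. Top concentration 100 uM, half-log steps, eight points, 0.5% DMSO vehicle; bidirectional fit relative to DMSO.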

[12] = read-out: growth arrest and DNA damage 45 (GADD45B), GADD45B (gene 4616); experiment: LTEA_HepaRG_GADD45B: Life Technologies and Expression Analysis (LTEA) Assay for growth arrest and DNA damage 45 (GADD45B) using HepaRG (AID 2283461)
Procedure, shortened: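 Differentiated HepaRG cells, plated 48 h then switched to serum-free induction medium, were exposed 48 h in duplicate to eight half-log concentrations from 100 uM in 0.5% DMSO; mRNA quantified by qRT-PCR, normalized to ACTB/GAPDH/POLR2A, bidirectional fit versus DMSO.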

[13] = read-out: ABC Transporter (ABCB11), ABCB11 (gene 8647); experiment: LTEA_HepaRG_ABCB11: Life Technologies and Expression Analysis (LTEA) Assay for ABC Transporter (ABCB11) using HepaRG (AID 2283463)
Procedure, shortened: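 ABCB11 transcript levels quantified by TaqMan qRT-PCR against three housekeeping genes after 48 h chemical exposure of HepaRG cultures. Concentrations up to 100 uM in half-log steps, 0.5% DMSO vehicle; both induction and suppression scored.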

[14] = read-out: ABC Transporter (ABCC2), ABCC2 (gene 1244); experiment: LTEA_HepaRG_ABCC2: Life Technologies and Expression Analysis (LTEA) Assay for ABC Transporter (ABCC2) using HepaRG (AID 2283464)
Procedure, shortened: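 HepaRG cells were plated 48 h, switched to serum-free induction medium, then exposed in duplicate for 48 h to 8 concentrations (top 100 uM, half-log steps, 0.5% DMSO). ABCC2 mRNA was measured by qRT-PCR normalized to ACTB/GAPDH/POLR2A; bidirectional fitting versus DMSO.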

[15] = read-out: ATP-citrate lyase (ACLY), ACLY (gene 47); experiment: LTEA_HepaRG_ACLY: Life Technologies and Expression Analysis (LTEA) Assay for ATP-citrate lyase (ACLY) using HepaRG (AID 2283466)
Procedure, shortened: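 ACLY mRNA quantified by qRT-PCR on Fluidigm arrays against three housekeeping genes, after 48 h chemical treatment of HepaRG cells (top concentration 100 uM, half-log steps, 0.5% DMSO vehicle). Up- or down-regulation fitted relative to DMSO.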

[16] = read-out: ABC Transporter (ABCC3), ABCC3 (gene 8714); experiment: LTEA_HepaRG_ABCC3: Life Technologies and Expression Analysis (LTEA) Assay for ABC Transporter (ABCC3) using HepaRG (AID 2283462)
Procedure, shortened: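 HepaRG cells in serum-free induction medium were exposed for 48 h in duplicate to 8-point half-log concentrations topping at 100 uM in 0.5% DMSO. ABCC3 mRNA was measured by qRT-PCR normalized to ACTB, GAPDH and POLR2A, with bidirectional fitting versus DMSO.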

[17] = read-out: Broad substrate specificity ATP-binding cassette transporter ABCG2 (Homo sapiens) (UniProt Q9UNQ0); experiment: LTEA_HepaRG_ABCG2: Life Technologies and Expression Analysis (LTEA) Assay for ABC Transporter (ABCG2) using HepaRG (AID 2283465)
Procedure, shortened: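 ABCG2 transcript was quantified by TaqMan qRT-PCR against three housekeeping genes in HepaRG cells. Cells were treated in duplicate for 48 h across an 8-point half-log series up to 100 uM, with 0.5% DMSO vehicle. Gain or loss versus DMSO was fit.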

[18] = read-out: Cyclin D1 (CCND1), CCND1 (gene 595); experiment: LTEA_HepaRG_CCND1: Life Technologies and Expression Analysis (LTEA) Assay for Cyclin D1 (CCND1) using HepaRG (AID 2283451)
Procedure, shortened: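 Differentiated human HepaRG cells in serum-free induction medium were exposed 48 h to eight half-log concentrations up to 100 uM in 0.5% DMSO; mRNA quantified by TaqMan qRT-PCR, normalized to ACTB, GAPDH, POLR2A, fitted bidirectionally versus DMSO.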

[19] = read-out: growth arrest and DNA damage 45 (GADD45A), GADD45A (gene 1647); experiment: LTEA_HepaRG_GADD45A: Life Technologies and Expression Analysis (LTEA) Assay for growth arrest and DNA damage 45 (GADD45A) using HepaRG (AID 2283458)
Procedure, shortened: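 Transcript induction or loss, quantified by TaqMan qRT-PCR against three housekeeping genes, is the read-out. HepaRG cells received chemicals for 48 h across eight half-log concentrations from 100 uM in 0.5% DMSO; gain and loss fitted relative to DMSO.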

Measured: AC50

Sequence of Broad substrate specificity ATP-binding cassette transporter ABCG2 (Homo sapiens) (Q9UNQ0 whole entry, looked up): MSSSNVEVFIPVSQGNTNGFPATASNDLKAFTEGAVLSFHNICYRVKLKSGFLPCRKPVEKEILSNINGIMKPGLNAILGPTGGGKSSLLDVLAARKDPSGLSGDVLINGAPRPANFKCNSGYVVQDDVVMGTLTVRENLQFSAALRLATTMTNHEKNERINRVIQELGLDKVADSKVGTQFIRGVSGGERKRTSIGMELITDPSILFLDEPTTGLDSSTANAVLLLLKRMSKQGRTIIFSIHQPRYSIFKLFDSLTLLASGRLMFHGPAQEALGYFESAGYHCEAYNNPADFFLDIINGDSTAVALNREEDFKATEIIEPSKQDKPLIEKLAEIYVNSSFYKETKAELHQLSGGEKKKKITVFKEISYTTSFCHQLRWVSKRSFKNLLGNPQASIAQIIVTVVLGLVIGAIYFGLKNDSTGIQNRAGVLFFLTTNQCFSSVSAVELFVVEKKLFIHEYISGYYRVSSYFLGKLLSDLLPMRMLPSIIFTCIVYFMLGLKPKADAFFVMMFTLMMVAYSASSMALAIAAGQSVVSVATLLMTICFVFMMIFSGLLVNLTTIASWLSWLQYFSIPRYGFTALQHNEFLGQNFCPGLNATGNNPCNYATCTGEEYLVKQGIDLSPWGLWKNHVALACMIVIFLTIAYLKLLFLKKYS
Sequence of Fatty acid synthase (Homo sapiens) (P49327 whole entry, looked up): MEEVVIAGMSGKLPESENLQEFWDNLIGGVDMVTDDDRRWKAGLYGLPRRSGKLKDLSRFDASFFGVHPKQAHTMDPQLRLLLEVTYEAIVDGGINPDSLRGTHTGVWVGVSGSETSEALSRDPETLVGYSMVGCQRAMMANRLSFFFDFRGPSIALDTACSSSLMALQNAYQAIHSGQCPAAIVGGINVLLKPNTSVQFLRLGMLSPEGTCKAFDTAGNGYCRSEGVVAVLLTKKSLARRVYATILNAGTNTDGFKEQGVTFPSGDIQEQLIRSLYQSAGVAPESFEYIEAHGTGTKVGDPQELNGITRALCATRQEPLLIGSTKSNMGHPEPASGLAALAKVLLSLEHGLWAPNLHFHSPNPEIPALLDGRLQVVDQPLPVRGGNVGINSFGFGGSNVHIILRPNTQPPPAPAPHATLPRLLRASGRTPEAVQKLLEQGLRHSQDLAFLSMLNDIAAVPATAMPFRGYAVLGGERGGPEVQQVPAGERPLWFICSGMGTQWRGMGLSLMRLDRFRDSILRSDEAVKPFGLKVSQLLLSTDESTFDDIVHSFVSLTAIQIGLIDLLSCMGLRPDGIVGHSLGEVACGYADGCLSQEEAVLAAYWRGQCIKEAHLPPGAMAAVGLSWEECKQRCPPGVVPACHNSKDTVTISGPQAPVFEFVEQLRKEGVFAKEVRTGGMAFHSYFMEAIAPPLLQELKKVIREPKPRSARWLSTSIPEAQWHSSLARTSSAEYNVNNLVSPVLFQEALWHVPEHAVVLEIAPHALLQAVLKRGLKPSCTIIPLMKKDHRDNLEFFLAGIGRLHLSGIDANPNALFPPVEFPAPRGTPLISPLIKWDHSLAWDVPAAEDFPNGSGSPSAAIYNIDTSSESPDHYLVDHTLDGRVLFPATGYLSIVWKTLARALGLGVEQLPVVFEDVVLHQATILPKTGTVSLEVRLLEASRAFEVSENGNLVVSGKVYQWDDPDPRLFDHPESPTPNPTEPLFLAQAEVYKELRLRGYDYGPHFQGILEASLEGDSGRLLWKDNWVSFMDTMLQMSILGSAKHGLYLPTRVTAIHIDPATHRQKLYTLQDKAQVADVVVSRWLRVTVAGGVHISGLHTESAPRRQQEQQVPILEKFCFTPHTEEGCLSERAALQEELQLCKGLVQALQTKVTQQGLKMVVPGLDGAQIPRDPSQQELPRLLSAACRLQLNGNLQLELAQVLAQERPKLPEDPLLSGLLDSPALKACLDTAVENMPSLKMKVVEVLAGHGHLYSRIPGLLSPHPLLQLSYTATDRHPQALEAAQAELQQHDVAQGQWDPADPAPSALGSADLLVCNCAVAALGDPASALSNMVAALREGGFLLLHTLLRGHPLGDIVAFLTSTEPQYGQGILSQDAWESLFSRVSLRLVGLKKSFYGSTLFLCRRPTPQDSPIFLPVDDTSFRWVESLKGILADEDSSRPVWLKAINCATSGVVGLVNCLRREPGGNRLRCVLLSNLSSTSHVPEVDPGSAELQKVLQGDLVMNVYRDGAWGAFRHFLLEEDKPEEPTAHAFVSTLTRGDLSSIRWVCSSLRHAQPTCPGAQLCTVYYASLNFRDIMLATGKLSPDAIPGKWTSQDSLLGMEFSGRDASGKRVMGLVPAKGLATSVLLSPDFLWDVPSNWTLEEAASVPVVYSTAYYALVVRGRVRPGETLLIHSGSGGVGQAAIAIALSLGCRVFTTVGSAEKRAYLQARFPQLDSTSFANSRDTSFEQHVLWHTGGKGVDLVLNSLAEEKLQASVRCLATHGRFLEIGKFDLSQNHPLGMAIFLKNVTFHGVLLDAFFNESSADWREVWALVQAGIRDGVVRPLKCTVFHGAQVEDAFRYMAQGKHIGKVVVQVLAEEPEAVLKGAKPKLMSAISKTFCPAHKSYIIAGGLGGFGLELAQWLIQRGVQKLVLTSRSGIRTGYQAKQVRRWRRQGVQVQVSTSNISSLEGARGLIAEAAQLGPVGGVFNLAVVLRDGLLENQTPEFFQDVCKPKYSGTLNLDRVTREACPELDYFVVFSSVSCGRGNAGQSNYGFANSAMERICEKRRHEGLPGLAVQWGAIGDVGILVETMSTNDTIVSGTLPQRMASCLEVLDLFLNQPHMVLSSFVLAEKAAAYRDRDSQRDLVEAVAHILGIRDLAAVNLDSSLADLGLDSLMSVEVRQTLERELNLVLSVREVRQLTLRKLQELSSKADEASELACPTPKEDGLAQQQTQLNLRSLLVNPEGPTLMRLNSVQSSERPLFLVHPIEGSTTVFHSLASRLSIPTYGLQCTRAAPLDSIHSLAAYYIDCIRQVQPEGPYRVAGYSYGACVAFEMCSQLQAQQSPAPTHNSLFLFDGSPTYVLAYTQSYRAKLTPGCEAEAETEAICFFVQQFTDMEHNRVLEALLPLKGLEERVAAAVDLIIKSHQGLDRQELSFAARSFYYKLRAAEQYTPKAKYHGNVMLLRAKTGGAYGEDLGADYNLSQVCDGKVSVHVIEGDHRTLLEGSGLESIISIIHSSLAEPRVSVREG

Cc1ccc(C)c(C)c1
not listed: [16] | [17] | [18] | [19]
inactive: all other assays above

O=C(O)CCCCC(=O)O
active: [7] 73.7 µM
not listed: [18] | [19]
inactive: all other assays above

C[Si]1(C)O[Si](C)(C)O[Si](C)(C)O[Si](C)(C)O1
not listed: [15] | [16] | [18] | [19]
inactive: all other assays above

COc1ccc2c(c1)c(CC(=O)O)c(C)n2C(=O)c1ccc(Cl)cc1
not listed: [6] | [13] | [16] | [19]
inactive: all other assays above

COc1cc(C=O)ccc1O
not listed: [17] | [18] | [19]
inactive: all other assays above

CCCCCCCCCCCCCO
not listed: [17] | [18] | [19]
inactive: all other assays above

CCCCCCCCCCCC(=O)OC
active: [7] 60.3 µM
not listed: [6] | [16] | [17]
inactive: all other assays above

Cc1c(C(=O)O)c(O)cc2c1C(=O)c1c(O)c([C@@H]3O[C@H](CO)[C@@H](O)[C@H](O)[C@H]3O)c(O)c(O)c1C2=O
not listed: [6] | [17] | [19]
inactive: all other assays above

c1cc(-c2ccncc2)ccn1
active: [7] 50 µM
not listed: [13] | [16] | [18]
inactive: all other assays above

Nc1ccc2c(c1)C(=O)c1ccccc1C2=O
inactive: [1] | [3] | [9] | [19] | [11] | [16] | [14] | [15]
active: [2] 2.86 µM | [4] 26.8 µM | [5] 1.57 µM | [6] 12 µM | [7] 6.31 µM | [8] 3.31 µM | [10] 3 µM | [12] 9.75 µM | [13] 4.81 µM | [17] 10.4 µM

COc1cc(S(=O)(=O)O)c(C)cc1N=Nc1c(O)ccc2cc(S(=O)(=O)O)ccc12
not listed: [7] | [16] | [17] | [18] | [19]
inactive: all other assays above

CC1(C)CC(N=C=O)CC(C)(CN=C=O)C1 (configuration not stated)
active: [2] 69.7 µM | [13] 50 µM
not listed: [6] | [16] | [17]
inactive: all other assays above

Cc1cccc(C)c1O
active: [7] 50 µM
not listed: [17] | [18]
inactive: all other assays above

CC1=C(/C=C/C(C)=C/C=C/C(C)=C/CO)C(C)(C)CCC1
active: [7] 64.1 µM | [11] 52.2 µM | [14] 52.2 µM
not listed: [17] | [18] | [19]
inactive: all other assays above

O=C(O)Cc1ccccc1Nc1c(Cl)cccc1Cl
active: [7] 76.4 µM | [11] 6.67 µM | [14] 13 µM
not listed: [3] | [6] | [17] | [18]
inactive: all other assays above

Nc1ccccc1N
active: [1] 50 µM | [2] 71.4 µM | [4] 50 µM | [5] 61.7 µM | [7] 3.28 µM | [8] 61.4 µM | [9] 82.2 µM | [19] 50 µM | [10] 63.3 µM | [11] 68.9 µM | [12] 50 µM | [14] 71 µM
inactive: [18] | [17]
